In PubChem BioAssay (EPA / NIEHS) one finds outcome and AC50 data, which are given here for seven compounds.

Details in all cases: mRNA level, 48 h; actives raise or lower the signal
Read-out in assay [1]: Insulin Like Growth Factor 1 (IGF1), IGF1 (gene 3479)
In words: LTEA_HepaRG_IGF1: Life Technologies and Expression Analysis (LTEA) Assay for Insulin Like Growth Factor 1 (IGF1) using HepaRG (AID 2283506). The essentials:
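Endpoint: IGF1 mRNA change by qRT-PCR, housekeeping-normalized, fitted bidirectionally relative to 0.5% DMSO vehicle. Human HepaRG cells were treated 48 h in serum-free induction medium, eight half-log concentrations topping at 100 uM.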

Read-out in assay [2]: Intercellular Adhesion Molecule 1 (ICAM1), ICAM1 (gene 3383)
In words: LTEA_HepaRG_ICAM1: Life Technologies and Expression Analysis (LTEA) Assay for Intercellular Adhesion Molecule 1 (ICAM1) using HepaRG (AID 2283507). In a few lines: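 Readout is qRT-PCR mRNA level, normalized to three housekeeping genes and fitted bidirectionally against 0.5% DMSO vehicle. Human HepaRG cultures received compound for 48 h, top concentration 100 uM with half-log dilutions.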

Read-out in assay [3]: Insulin-like growth factor-binding protein 1 (IGFBP1), IGFBP1 (gene 3484)
In words: LTEA_HepaRG_IGFBP1: Life Technologies and Expression Analysis (LTEA) Assay for Insulin-like growth factor-binding protein 1 (IGFBP1) using HepaRG (AID 2283508). The essentials: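 Thawed HepaRG cells are plated for 48 h, switched to serum-free induction medium, then dosed in duplicate for another 48 h (100 uM top, half-log steps). Lysates in RLT go to qRT-PCR, and gain or loss of signal is fitted relative to vehicle.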

Read-out in assay [4]: Interleukin 6 (IL6), IL6 (gene 3569)
In words: LTEA_HepaRG_IL6: Life Technologies and Expression Analysis (LTEA) Assay for Interleukin 6 (IL6) using HepaRG (AID 2283509). The essentials: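 Changes in IL6 mRNA, up or down relative to 0.5% DMSO controls, were derived from concentration-response curves in human HepaRG cells treated for 48 h at up to 100 uM, with ACTB, GAPDH and POLR2A as normalizers.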

Read-out in assay [5]: Interleukin 6 Receptor (IL6R), IL6R (gene 3570)
In words: LTEA_HepaRG_IL6R: Life Technologies and Expression Analysis (LTEA) Assay for Interleukin 6 Receptor (IL6R) using HepaRG (AID 2283510). In a few lines:
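In this HepaRG screen, test chemicals act on cells for 48 h at up to 100 uM (eight half-log points, duplicate wells). IL6R expression is quantified by qRT-PCR after normalization to ACTB, GAPDH and POLR2A, with DMSO as baseline.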

Read-out in assay [6]: Potassium channel subfamily K member 1 (KCNK1), KCNK1 (gene 3775)
In words: LTEA_HepaRG_KCNK1: Life Technologies and Expression Analysis (LTEA) Assay for Potassium channel subfamily K member 1 (KCNK1) using HepaRG (AID 2283511). In a few lines: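 Human HepaRG cultures receive test chemicals for 48 h in 0.5% DMSO, top concentration 100 uM with half-log dilutions. Induction or suppression of KCNK1 mRNA relative to DMSO is derived by bidirectional fitting of qRT-PCR data.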

Read-out in assay [7]: Keratin 19 (KRT19), KRT19 (gene 3880)
In words: LTEA_HepaRG_KRT19: Life Technologies and Expression Analysis (LTEA) Assay for Keratin 19 (KRT19) using HepaRG (AID 2283512). The essentials: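 KRT19 transcript levels, measured by Fluidigm qRT-PCR against three housekeeping genes, are fitted for gain or loss of signal relative to DMSO. Human HepaRG cells receive test chemicals (top 100 uM, half-log steps, 0.5% DMSO) for 48 hours.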

Read-out in assay [8]: Lipase C (LIPC), LIPC (gene 3990)
In words: LTEA_HepaRG_LIPC: Life Technologies and Expression Analysis (LTEA) Assay for Lipase C (LIPC) using HepaRG (AID 2283514). The essentials: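 In this multiplexed gene-expression screen, human HepaRG cultures received test chemicals for 48 h across eight concentrations with 100 uM highest, in duplicate. Values reflect LIPC mRNA induction or suppression versus DMSO vehicle, from normalized qRT-PCR.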

Read-out in assay [9]: Lipoprotein lipase (LPL), LPL (gene 4023)
In words: LTEA_HepaRG_LPL: Life Technologies and Expression Analysis (LTEA) Assay for Lipoprotein lipase (LPL) using HepaRG (AID 2283515). The essentials:
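Concentration-response testing used half-log steps from 100 uM in 0.5% DMSO on human HepaRG cells, 48 h, duplicate wells. Phenobarbital 1 mM served as induction control; LPL mRNA was normalized to ACTB, GAPDH, POLR2A.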

Read-out in assay [10]: MicroRNA 122 (MIR122), gene 406906
In words: LTEA_HepaRG_MIR122: Life Technologies and Expression Analysis (LTEA) Assay for MicroRNA 122 (MIR122) using HepaRG (AID 2283516). Also: the transcript read is the microRNA miR-122. The essentials: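 Changes in transcript abundance, up or down relative to 0.5% DMSO vehicle, were scored after 48 h chemical treatment of HepaRG cells (maximum 100 uM). Quantification used TaqMan qRT-PCR normalized to housekeeping genes.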

Read-out in assay [11]: matrix metalloproteinase-10 (MMP10), MMP10 (gene 4319)
In words: LTEA_HepaRG_MMP10: Life Technologies and Expression Analysis (LTEA) Assay for matrix metalloproteinase-10 (MMP10) using HepaRG (AID 2283517). The essentials: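 In differentiated HepaRG cultures kept in 0.5% DMSO, test chemicals act for 48 h over an eight-point range with a top dose of 100 uM. Expression is then quantified by TaqMan RT-PCR against ACTB, GAPDH and POLR2A.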

Read-out in the next assay: MYC, MYC (gene 4609)
In words: LTEA_HepaRG_MYC: Life Technologies and Expression Analysis (LTEA) Assay for MYC using HepaRG (AID 2283518). The essentials:
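HepaRG, ~100,000 cells/well, collagen I; 48 h plating; serum-free induction medium; 48 h dosing, duplicate, 100 uM top, half-log, 0.5% DMSO; total RNA → qRT-PCR MYC; gain/loss fit vs DMSO.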

Read-out in assay [12]: Paternally Expressed 10 (PEG10), PEG10 (gene 23089)
In words: LTEA_HepaRG_PEG10: Life Technologies and Expression Analysis (LTEA) Assay for Paternally Expressed 10 (PEG10) using HepaRG (AID 2283520).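 As to AC50: PEG10 transcript by qRT-PCR normalised to ACTB GAPDH and POLR2A.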 In a few lines:
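After 48 h exposure of differentiated HepaRG cells (0.5% DMSO vehicle, eight concentrations up to 100 uM, duplicates), PEG10 mRNA was measured by TaqMan qRT-PCR. Values were normalised to endogenous control genes and analysed bidirectionally against vehicle.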

Read-out in assay [13]: Nuclear factor NF-kappa-B p105 subunit (Homo sapiens) (UniProt P19838)
In words: LTEA_HepaRG_NFKB1: Life Technologies and Expression Analysis (LTEA) Assay for Nuclear Factor Kappa B Subunit 1 (NFKB1) using HepaRG (AID 2283521).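 Also: differentiated human HepaRG liver cells in serum-free induction medium; TaqMan qRT-PCR transcript normalised to ACTB GAPDH and POLR2A housekeeping genes.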 In a few lines: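 HepaRG, 48 h exposure; 8-pt half-log series from 100 uM in 0.5% DMSO; duplicates. Readout: NFKB1 mRNA by qRT-PCR (Fluidigm arrays), housekeeping-normalized. Gain/loss fit vs DMSO baseline.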

Read-out in assay [14]: Protein phosphatase 2A (PPP2R4), PTPA (gene 5524)
In words: LTEA_HepaRG_PPP2R4: Life Technologies and Expression Analysis (LTEA) Assay for Protein phosphatase 2A (PPP2R4) using HepaRG (AID 2283522). In a few lines:
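Using HepaRG cultures maintained in 0.5% DMSO, chemicals are tested 48 h at up to 100 uM in duplicate. Induction or suppression of PPP2R4 mRNA, measured by qRT-PCR, is fitted bidirectionally against the vehicle baseline.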

Read-out in assay [15]: Phosphatase and tensin (PTEN), PTEN (gene 5728)
In words: LTEA_HepaRG_PTEN: Life Technologies and Expression Analysis (LTEA) Assay for Phosphatase and tensin (PTEN) using HepaRG (AID 2283523). The essentials: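 Expression of PTEN is quantified in the human liver line HepaRG following two days of dosing (top concentration 100 uM, half-log dilutions, 0.5% DMSO). Values derive from bidirectional curve fitting relative to DMSO controls.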

Read-out in assay [16]: solute carrier (SLC22A1), SLC22A1 (gene 6580)
In words: LTEA_HepaRG_SLC22A1: Life Technologies and Expression Analysis (LTEA) Assay for solute carrier (SLC22A1) using HepaRG (AID 2283524).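 As to AC50: differentiated human HepaRG liver cells in serum-free induction medium; TaqMan qRT-PCR normalized to ACTB GAPDH and POLR2A housekeeping genes.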 The essentials: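 Transcript induction or suppression of SLC22A1 in human HepaRG cultures is scored after 48 h chemical treatment, with DMSO (0.5%) as baseline for bidirectional fitting. Concentrations span eight half-log points topping at 100 uM.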

Read-out in assay [17]: Pyruvate Dehydrogenase Kinase 4 (PDK4), PDK4 (gene 5166)
In words: LTEA_HepaRG_PDK4: Life Technologies and Expression Analysis (LTEA) Assay for Pyruvate Dehydrogenase Kinase 4 (PDK4) using HepaRG (AID 2283525). The essentials:
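Eight-point, half-log concentration series (max 100 uM, 0.5% DMSO) applied to differentiated HepaRG cells for 48 h in duplicate. Endpoint: PDK4 mRNA induction or repression by qRT-PCR against DMSO baseline.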

Read-out in assay [18]: JUN Transcription Factor, JUN (gene 3725)
In words: LTEA_HepaRG_JUN: Life Technologies and Expression Analysis (LTEA) Assay for JUN Transcription Factor using HepaRG (AID 2283513). The essentials:
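Gene-expression endpoint: JUN mRNA (qRT-PCR, normalized to three reference genes) in HepaRG cultures treated 48 h with chemicals, duplicate wells, 100 uM maximum with half-log dilutions; bidirectional fitting relative to 0.5% DMSO.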

The source made the active and inactive calls. The calls were made as follows: active = hit-call score of the fitted dose curve at least 0.9, where 1 is the maximum; inactive = score below 0.9.

Sequence of Nuclear factor NF-kappa-B p105 subunit (Homo sapiens) (P19838 whole entry, looked up): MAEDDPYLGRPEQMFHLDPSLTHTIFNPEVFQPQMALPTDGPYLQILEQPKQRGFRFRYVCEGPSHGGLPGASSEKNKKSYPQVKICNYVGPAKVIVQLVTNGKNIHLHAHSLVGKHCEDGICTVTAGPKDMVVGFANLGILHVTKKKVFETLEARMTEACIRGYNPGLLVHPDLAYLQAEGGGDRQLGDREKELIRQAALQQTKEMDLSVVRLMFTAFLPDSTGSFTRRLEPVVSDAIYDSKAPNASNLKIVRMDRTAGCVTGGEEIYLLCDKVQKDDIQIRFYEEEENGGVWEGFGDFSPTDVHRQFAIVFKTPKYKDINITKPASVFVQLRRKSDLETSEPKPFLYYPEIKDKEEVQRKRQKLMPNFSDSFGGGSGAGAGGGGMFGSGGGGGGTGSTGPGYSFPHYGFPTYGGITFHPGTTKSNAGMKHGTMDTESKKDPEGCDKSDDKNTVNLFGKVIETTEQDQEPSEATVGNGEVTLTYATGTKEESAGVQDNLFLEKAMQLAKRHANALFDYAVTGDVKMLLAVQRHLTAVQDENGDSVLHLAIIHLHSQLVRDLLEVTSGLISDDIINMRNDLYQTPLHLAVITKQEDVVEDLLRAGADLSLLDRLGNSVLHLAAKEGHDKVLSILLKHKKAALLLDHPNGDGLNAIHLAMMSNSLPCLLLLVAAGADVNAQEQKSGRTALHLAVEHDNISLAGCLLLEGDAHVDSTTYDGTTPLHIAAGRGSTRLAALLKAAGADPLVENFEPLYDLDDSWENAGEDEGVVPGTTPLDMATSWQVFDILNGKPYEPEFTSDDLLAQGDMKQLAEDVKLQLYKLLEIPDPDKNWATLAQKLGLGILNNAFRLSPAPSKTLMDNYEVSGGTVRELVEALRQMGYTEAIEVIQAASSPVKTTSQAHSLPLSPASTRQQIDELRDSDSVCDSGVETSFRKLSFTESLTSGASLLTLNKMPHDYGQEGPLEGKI

On to `CCOC(=O)COc1ccc2c(c1)CC(NCC(O)c1cccc(Cl)c1)CC2` (stereo not drawn), for which the call in assay [1], in assay [2], in assay [3], in [4], in [5] and in assay [6] was inactive. The outcome is “inactive” in assay [9]; “inactive” in assay [10]; “inactive” in assay [11]; “inactive” with MYC, MYC (gene 4609); “inactive” in assay [12]; “inactive” in assay [13]. Further, the outcome in assay [14], in assay [15], in assay [16] and in assay [17] was inactive. Moreover, the figures for the AC50 in assay [7] and in assay [8] were 2.77 µM (active) and 45.8 µM (active), respectively.

With `CC(C)CCCCCCCOC(=O)CCCCC(=O)OCCCCCCCC(C)C`, the compound was called inactive in [1], in [2], in assay [3], in assay [4], in assay [5] and in assay [6]. Also, the result in assay [7], in assay [18], in [8], in assay [9], in assay [10] and in assay [11] was inactive. For the same compound, the outcome is “inactive” with MYC, MYC (gene 4609); “inactive” in assay [12]; “inactive” in assay [13]; “inactive” in assay [14]; “inactive” in assay [15]; “inactive” in [16]. Further, in assay [17], the compound was called inactive.

As for `CCCCCCCCO`, the outcome in assay [1], in assay [2], in assay [3], in assay [4], in [5] and in assay [7] was inactive. The outcome in assay [18] was “inactive”; in assay [8] it was “inactive”; in [9], “inactive”; in assay [10], “inactive”; in assay [11] it was “inactive”; in the assay with MYC, MYC (gene 4609), “inactive”. For the same compound, the call in [12], in [14], in [15], in assay [16] and in [17] was inactive. The AC50 in [6] was 83.9 µM (active).

Regarding `CCOCCOCCOCCO`, the compound was called inactive in assay [1], in assay [2], in assay [3], in assay [5], in [6] and in [7]. In addition, the outcome in [18] was “inactive”; in [8] it was “inactive”; in assay [9], “inactive”; in [10], “inactive”; in assay [11] it was “inactive”; with MYC, MYC (gene 4609), “inactive”. The result in assay [12], in assay [13], in assay [14], in assay [15], in [16] and in assay [17] was inactive.

Consider `Cn1cnc([N+](=O)[O-])c1Sc1ncnc2nc[nH]c12`, for which the compound was called inactive in assay [1], in assay [5], in assay [18], in assay [9], in [11] and in assay [13]. The compound was classed as inactive in [14] and in assay [15]. Also, the AC50 in assay [2] is 3.59 µM (active); in [3], 2.75 µM (active); in assay [6], 4.15 µM (active); in [7] it was 5.94 µM (active); in assay [8], 17.7 µM (active); in [10] it was 4.54 µM (active). Further, the AC50 is 6.38 µM (active) with MYC, MYC (gene 4609); 1.66 µM (active) in assay [12]; 16.1 µM (active) in assay [16]; 6.61 µM (active) in assay [17].

Turning to `CC(=O)c1ccc2c(c1)[C@H](NC(=O)c1ccc(F)cc1)[C@@H](O)C(C)(C)O2`, the call in assay [1], in assay [2], in [3], in assay [4], in assay [5] and in assay [6] was inactive. In addition, the outcome in assay [8] was “inactive”; in assay [9], “inactive”; in [10], “inactive”; in assay [11] it was “inactive”; with MYC, MYC (gene 4609), “inactive”; in [12], “inactive”. The call in assay [14], in [15] and in [16] was inactive.

In the case of `Cc1ccc(O)cc1`, the compound was classed as inactive in assay [1], in [2], in assay [3], in [4], in assay [5] and in assay [6]. Also, the outcome in [18] is “inactive”; in [8], “inactive”; in assay [9], “inactive”; in assay [10], “inactive”; in [11], “inactive”; in the assay with MYC, MYC (gene 4609), “inactive”. Also, the compound was called inactive in [12], in [13], in assay [14], in assay [15] and in assay [16].
